The results in this text go back to PubChem BioAssay.

In this assay the target is Pantothenate synthetase (Mycobacterium tuberculosis (strain ATCC 25618 / H37Rv)) (UniProt P9WIL5). In words: Coupled enzyme confirmation of inhibitors against recombinant Mtb PanC (AID 375).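 Further: 0% = full reaction with vehicle and 100% = no enzyme background.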 The following applies: coupled enzyme assay; at 10 µM, stronger effect = higher value.

Unmarked numbers belong to inactive results. How the calls were made is not given here.

Chain of Pantothenate synthetase (Mycobacterium tuberculosis (strain ATCC 25618 / H37Rv)) (P9WIL5 whole entry, looked up): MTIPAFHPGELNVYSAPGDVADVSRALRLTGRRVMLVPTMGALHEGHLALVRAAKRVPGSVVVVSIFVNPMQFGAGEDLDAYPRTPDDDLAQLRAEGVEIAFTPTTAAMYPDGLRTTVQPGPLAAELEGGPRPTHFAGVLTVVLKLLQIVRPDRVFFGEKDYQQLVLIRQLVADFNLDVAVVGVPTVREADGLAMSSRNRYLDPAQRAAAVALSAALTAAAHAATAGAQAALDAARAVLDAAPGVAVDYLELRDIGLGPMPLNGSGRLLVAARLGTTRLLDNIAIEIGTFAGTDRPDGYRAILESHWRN

`COC(=O)c1sccc1NC(=O)c1ccco1`: the inhibition was 1%.
For the molecule `Cc1cc(C)c2cc3c(ccn3C3OC[C@H](O)[C@H](O)[C@H]3O)cc2n1` (stereo not given in full), the inhibition is 4%.
For the molecule `C/C=C(\C)c1nnc(NC(=O)OCC)s1`, the inhibition is 0%.
On to `CCN1CCCC1CNC(=O)CS(=O)(=O)Cc1nc(-c2ccccc2C)oc1C` (stereo not given), for which the inhibition was 0%.
`CC1CCCCN1S(=O)(=O)c1ccc(NC(=O)c2cccs2)cc1` (stereo not given): the inhibition is 0%.
In the case of `CC(C)(C)NC(=O)C(c1ccco1)N(C(=O)Cn1nnc(-c2ccc(F)cc2)n1)c1ccccc1F` (stereo not given), the inhibition is 5%.
For `CCCc1cc(C(=O)Nc2ccccc2C(=O)OC)no1` the value was 0%; for `O=C(NCCN1CCCC1)C1COc2ccccc2O1` (stereo not given), 3%.
`CCOC(=O)c1sc2nc3c(cc2c1N)COC(C)(C)C3`: the inhibition was 12%.
As to `Cc1nn(-c2ccccc2)c2c1C(=O)NC(=O)C(C)(C)C2`, the inhibition is 0%.
In the case of `COC(=O)c1nc2n(n1)C(c1ccc(OC)c(OC)c1)C(C(=O)OC1CCCCC1)=C(C)N2` (stereo not given), the inhibition is 0%.
In the case of `CCOC(=O)c1cc(-c2ccccc2)sc1N`, the inhibition is 3%.
Turning to `Cc1nc(C)n(C(C)CC(=O)O)n1` (stereo not given), the inhibition was 0%.
On to `O=C1c2ccccc2NC2CCCCCN12` (stereo not given), for which the inhibition is 0%.
For the molecule `COc1ccc(NC(=O)c2oc3ccc(S(=O)(=O)N4CCC5(CC4)OCCO5)cc3c2C)cc1`, the inhibition is 6%.
Turning to `CC1(C)NC(=O)N(CN2C(=O)NC(C)(C)C2=O)C1=O`, the inhibition was 0%.
As to `O=C(NC1CC1)c1cccc(Nc2ccc(-c3ccc4c(c3)OCCO4)nn2)c1`, the inhibition is 1%.
For `CCN(CC)c1ccc(NC(=O)c2nc3nc(C)cc(C(F)F)n3n2)cc1`, the inhibition is 0%.
On to `COC(=O)CCn1nnc(-c2cccs2)n1`, for which the inhibition was 1%.
For `CCOc1cc(S(=O)(=O)Nc2ccccn2)ccc1F` the value was 0%.
In the case of `CC(=O)Nc1cccc(NC(=O)c2ccco2)c1`, the inhibition is 0%.
Take `COc1cc(OC)cc(-c2nnc(Nc3nc4c(F)cccc4s3)o2)c1`: the inhibition was 12%.
Regarding `Cc1ccc(-c2ccc(/C=N/n3cnnc3)o2)cc1Cl`, the inhibition is 11%.
In the case of `COc1ccccc1C(O)P(=O)(OC(C)C)c1ccc(N(C)C)cc1` (stereo not given), the inhibition was 0%.
Regarding `O=C(COc1ccc2c(c1)OCO2)NC12CC3CC(CC(C3)C1)C2`, the inhibition is 4%.
In the case of `O=C(C1CCCN(S(=O)(=O)c2cnc[nH]2)C1)N1CCN(c2ccc(Cl)cc2)CC1` (stereo not given), the inhibition is 0%.
For `OCCN1CCN(CCCN2c3ccccc3Sc3ccc(C(F)(F)F)cc32)CC1` the value was 2%; for `COC(=O)C1=C(C)n2nnnc2NC1c1ccc(Cl)cc1` (stereo not given), 2%; for `CO[C@@]1(NC(=O)CSCC#N)C(=O)N2C(C(=O)O)=C(CSc3nnnn3C)CS[C@@H]21`, 0%.
Turning to `CCC(C)NC(=O)C1CCCN(S(=O)(=O)c2ccc(-n3cnnn3)cc2)C1` (stereo not given), the inhibition is 0%.
For the molecule `Cc1ccc(Cn2c(=N)c(C(=O)NCc3ccco3)cc3c(=O)n4ccccc4nc32)cc1`, the inhibition is 1%.
Regarding `Cc1cc(C)c(S(=O)(=O)N(C)CC(N)=O)c(C)c1`, the inhibition is 0%.
For `CC(C)(C)n1ncc2c(=O)n(CC(=O)NCc3ccccc3)cnc21` the value was 0%.
On to `O=C(O)CCc1ccc(-c2cccs2)o1`, for which the inhibition is 6%.
As to `COc1ccc(CCNS(=O)(=O)c2ccc3c(c2)OCCO3)cc1`, the inhibition is 0%.
With `CCC(CC)C(=O)Nc1cccc(C(=O)NCc2ccco2)c1`, the inhibition is 6%.
`COc1ccc(OC)c(CNC(=O)CCN2C(=O)COc3ccccc32)c1`: the inhibition was 5%.
Take `O=C(CCCC(=O)N(CC(=O)NC1CCCCC1)Cc1ccc2c(c1)OCO2)Nc1ccccn1`: the inhibition was 2%.
For `O=C(Nc1ncnc2sc3c(c12)CCCCC3)c1ccco1`, the inhibition was 10%.
Turning to `CC(C)CCSc1nc2c(c(=O)[nH]c(=O)n2C)n1CCCc1ccccc1`, the inhibition is 0%.
For the molecule `CC1CCCN(C(=O)c2cc(F)c(F)cc2Cl)C1` (stereo not given), the inhibition was 0%.
For `CCCCOC(=O)Cn1c(=N)n(CCN2CCOCC2)c2ccccc21` the value was 0%.
As to `Cc1csc(NC(=O)CSc2nsc(SCC(=O)Nc3nc(C)cs3)c2C#N)n1`, the inhibition is 2%.
`Cn1c(Cc2cccs2)nnc1SCC(=O)N1CCc2ccccc21`: the inhibition was 0%.
`COc1ccccc1-c1c(C)nn2c(N3CCC4(CC3)OCCO4)cc(C)nc12`: the inhibition was 5%.
Regarding `O=C(c1ccco1)N1CCN(CCCCN2C(=O)c3ccccc3C2=O)CC1`, the inhibition is 5%.
On to `CCOc1ccc(-c2nnc(N)s2)cc1`, for which the inhibition is 0%.
In the case of `O=C(/C=C/c1ccccc1)c1ccccc1`, the inhibition is 0%.
As to `O=S(=O)(c1ccc(Br)s1)N1CCN(c2ccccc2)CC1`, the inhibition is 0%.
`C(=N/n1c2ccccc2c2ccccc21)/c1ccco1`: the inhibition was 0%.
For `O=C(NCN1CCCCC1)c1cccnc1` the value was 0%.
`CC(C)(C)Nc1nc(NC(C)(C)C)nc(-n2ccnc2)n1`: the inhibition was 0%.
With `Cc1cn2c(-c3ccc(Cl)cc3)nnc2s1`, the inhibition is 0%.
As for `CS(=O)(=O)N(Cc1ccco1)CC(O)Cn1c2ccccc2c2ccccc21` (stereo not given), the inhibition was 0%.
For `O=C(COc1cccc(Oc2ccccc2)c1)Nc1ncccn1`, the inhibition is 2%.
